For test [1], the system named is Human papillomavirus type 1a protein E7 (residues 44-93). The test is described as follows: HPV1a E7 fragment binders on microarrays, primary screen, biochemical, small-molecule microarray, residues 44-93, 635 nm fluorescence (AID 1108).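 Note: E7 fragment applied at 1 µg/mL in TBST for 1 h at 4 C; score combines spot fluorescence with its signal to noise ratio.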 To be noted: small-molecule microarray binding, fluorescence 635 nm; higher = more signal.
Test [2] is described as follows: modulators of HCV replicon luciferase signal, primary screen, HCV replication inhibitor project, Huh7 cells, luciferase reporter (AID 1109).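 Note: huh7 hepatoma cells harbouring a luciferase neomycin HCV replicon reporter; luciferase luminescence as measure of HCV replicon replication; test concentration not given here.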 To be noted: 48 h, higher = more signal.
Test [3] has as its target Left-right determination factor 2 (Homo sapiens) (UniProt O00292). Description: LEFTY2 binders on small-molecule microarrays, primary screen, biochemical, small-molecule microarray, 635 nm fluorescence scan (AID 1110). Conditions: LEFTY2 binding, higher = more signal.
The target of test [4] is Calmodulin-1 (Homo sapiens) (UniProt P0DP23). Description: CALM1 binders on microarrays, EGTA buffer, profiling panel, biochemical, small-molecule microarray, Cy5-labelled CALM1 (AID 1111).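 Note: labelled calmodulin applied in Tris saline Tween buffer holding calcium plus EGTA and DTT.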 Conditions: Cy5-CALM1 binding fluorescence, higher = more signal.
Test [5] shares this target. Description: calcium-bound CALM1 binders on microarrays, profiling panel, artefact control for SMM control-protein annotation, biochemical, small-molecule microarray, Cy5-labelled CALM1, plus calcium (AID 1112).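 Note: score merges spot fluorescence with signal to noise from triplicate slides.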 To be noted: Cy5-CALM1 binding fluorescence, higher = more signal.
Test [6] can be described thus: small-molecule microarray binders of probe aWnt5a, primary screen, biochemical, biotinylated probe, 635/667 nm fluorescence (AID 1113).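 Note: score merges 667 nm fluorescence intensity with signal-to-noise per printed feature.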 Conditions: higher = more signal.
The nature of test [7]: small-molecule microarray binders of probe aShh, primary screen, biochemical, biotinylated probe, 635/667 nm fluorescence (AID 1114).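 Note: probe is biotin-labelled aShh protein from a stem cell growth factor screen; measures binding of labelled protein to compounds printed on the slide; score merges feature fluorescence at 667 nm with signal-to-noise.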 Conditions: higher = more signal.
Test [8] can be described thus: small-molecule microarray binders of probe aNog, primary screen, biochemical, biotinylated probe, 635/667 nm fluorescence (AID 1115).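 Note: probe is biotinylated aNog protein used at 0.15 µg/mL for 1 h at 4 C; z-score combines 667 nm fluorescence of each spot with its signal to noise.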 Conditions: higher = more signal.
Test [9] concerns the target Torsin-1A-interacting protein 1 (Homo sapiens) (UniProt Q5JTV8). The test is described as follows: LAP1 binders from COS7 cell lysate, primary screen, small-molecule microarray, 635/667 nm fluorescence (AID 1116). Conditions: COS7-hLAP1 lysate binding, 635 nm fluorescence, higher = more signal.
In test [10] the target is Alpha-bungarotoxin (Bungarus multicinctus) (UniProt P60615). Description: alpha-bungarotoxin binders on microarray, profiling panel, artefact control for SMM control protein annotation, biochemical, small-molecule microarray, Alexa647 label, 635/667 nm fluorescence (AID 1117). Conditions: alpha-BTX-A647 binding fluorescence, higher = more signal.
Chain of Alpha-bungarotoxin (Bungarus multicinctus) (P60615 whole entry, looked up): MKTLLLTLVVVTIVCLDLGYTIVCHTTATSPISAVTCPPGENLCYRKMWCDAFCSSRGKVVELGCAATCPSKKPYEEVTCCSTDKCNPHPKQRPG

Chain of Torsin-1A-interacting protein 1 (Homo sapiens) (Q5JTV8 whole entry, looked up): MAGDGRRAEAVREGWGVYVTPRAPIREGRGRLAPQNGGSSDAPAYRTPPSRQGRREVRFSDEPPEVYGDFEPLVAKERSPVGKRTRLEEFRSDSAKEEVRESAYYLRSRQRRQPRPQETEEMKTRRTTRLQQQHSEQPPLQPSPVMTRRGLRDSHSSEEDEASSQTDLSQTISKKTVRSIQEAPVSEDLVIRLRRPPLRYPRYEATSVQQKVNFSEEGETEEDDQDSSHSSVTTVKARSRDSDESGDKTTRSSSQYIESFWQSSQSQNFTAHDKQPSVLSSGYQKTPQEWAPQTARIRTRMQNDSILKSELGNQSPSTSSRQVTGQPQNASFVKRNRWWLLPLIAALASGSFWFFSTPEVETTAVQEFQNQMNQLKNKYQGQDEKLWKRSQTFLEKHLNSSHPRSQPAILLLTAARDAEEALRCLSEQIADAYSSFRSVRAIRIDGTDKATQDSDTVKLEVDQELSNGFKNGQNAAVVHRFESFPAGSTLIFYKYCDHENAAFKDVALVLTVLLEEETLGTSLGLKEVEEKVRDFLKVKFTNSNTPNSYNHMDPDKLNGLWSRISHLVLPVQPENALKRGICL
Chain of Left-right determination factor 2 (Homo sapiens) (O00292 whole entry, looked up): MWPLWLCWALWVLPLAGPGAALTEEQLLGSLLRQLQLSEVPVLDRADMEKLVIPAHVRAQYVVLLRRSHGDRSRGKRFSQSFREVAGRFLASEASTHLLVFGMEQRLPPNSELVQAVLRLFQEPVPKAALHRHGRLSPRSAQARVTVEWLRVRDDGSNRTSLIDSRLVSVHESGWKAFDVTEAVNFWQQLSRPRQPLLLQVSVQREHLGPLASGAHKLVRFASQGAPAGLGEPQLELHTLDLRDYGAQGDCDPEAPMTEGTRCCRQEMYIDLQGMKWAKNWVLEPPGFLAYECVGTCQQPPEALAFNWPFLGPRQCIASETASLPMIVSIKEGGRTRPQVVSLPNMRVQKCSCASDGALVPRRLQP

With `COC(=O)[C@@]1(Cc2ccc(F)cc2)[C@H]2c3cc(C(=O)N(C)C)n(CCn4cc([N+](=O)[O-])nc4C)c3C[C@H]2CN1C(=O)c1ccccc1`, the composite z-score in test [1] was 0.81; in [3], -0.831; in [4] it was 0.892; in test [5] it was 0.378; in test [6], -0.003; in [7] it was 0.631. Further, the composite z-score in test [8] amounted to 1.08; in test [9], 1.49; in [10] it was 0.0533. For the same compound, the z-score in [2] is -0.112.

Take `CC1CC/C=C\[C@H]2OC34C=CCN(c5ccc(Cl)cc5)C(=O)[C@H]3N(CCCO)C(=O)[C@]4(C)C2C(=O)O1` (stereo not given in full): the composite z-score in test [1] was -0.678; in test [3], -1.33; in test [4], -0.484; in [5], 0.456; in test [6], -0.124; in [7] it was -0.0553. Besides, the composite z-score in test [8] was -0.0211; in [9], -1.06; in [10], -0.859. Further, in test [2], the z-score was -1.07.

As to `CCCCCN1CC=CC23O[C@@H]4C=CCOC(=O)[C@@H]4[C@H]2C(=O)N(CCCCCO)[C@@H]3C1=O` (stereo not given in full), the composite z-score was -0.678 in test [1]; -1.19 in test [3]; -0.511 in [4]; -0.177 in test [5]; -0.209 in test [6]; -0.0035 in [7]. In addition, the composite z-score is -0.223 in test [8], 0.229 in [9] and -0.724 in test [10]. In [2], the z-score was -0.0591.

For `CN(C)CCCNC(=O)[C@@]1(Cc2ccccc2I)c2ccccc2C(=O)N(Cc2ccccc2)[C@H]1c1ccc(CO)cc1`, the composite z-score was 1.41 in test [1]; 0.189 in test [3]; -0.489 in test [4]; -0.636 in test [5]; 0.22 in [6]; -0.32 in [7]. Also, the results for the composite z-score in test [8], in test [9] and in test [10] were 0.84, 1.21 and 0.542, respectively. Further, the z-score in test [2] is -3.36.

For the compound `COCCOC(=O)N1C(=O)[C@@]2(c3cc(C#CCCO)ccc31)[C@H](C(=O)N1CCN(c3ncccn3)CC1)[C@H]1C(=O)O[C@H](c3ccccc3)[C@H](c3ccccc3)N1[C@@H]2c1ccc(O)cc1`, the composite z-score in test [1] is 0.228; in test [3] it was 0.0272; in test [4] it was -0.444; in test [5], -0.559; in [6], -0.0179; in test [7] it was 0.0074. For the same compound, the composite z-score came out at 1.01 in test [8], 0.894 in test [9] and 1.85 in [10]. Besides, in [2], the z-score was -1.65.

Regarding `COCCOC(=O)N1C(=O)[C@@]2(c3cc(C#CC4=CCCCC4)ccc31)[C@H](c1ccc(OCCO)cc1)N1[C@H](c3ccccc3)[C@H](c3ccccc3)OC(=O)[C@H]1[C@@H]2C(=O)N1CCCCCCC1`, the composite z-score in test [1] came to 0.67; in test [3], 0.853; in [4], 0.643; in test [5], 0.758; in test [6], 0.267; in test [7], 1.44. Further, the composite z-score in test [8] was found to be 1.33; in [9], 1.91; in test [10], 1.9. Also, the z-score in test [2] is -1.13.

Turning to `O=C1c2ccccc2[C@@]2(Cc3ccccc3N(Cc3ccccc3)C2=O)[C@H](c2ccc(CO)cc2)N1Cc1ccccc1`, the composite z-score is 0.145 in test [1]; -1.09 in [3]; -0.73 in test [4]; 0.242 in test [5]; -0.236 in test [6]; -0.153 in test [7]. The composite z-score was -0.36 in [8], -0.516 in [9] and -0.114 in test [10]. For the same compound, the z-score in test [2] is -0.173.

For `C=C(COC)C(=O)CC[C@@H](OC(=O)c1cccnc1)c1cccc(OCCO)c1`, the composite z-score is 0.743 in test [1]; -0.116 in test [3]; -0.725 in [4]; -0.89 in test [5]; -0.0731 in [6]; 0.0121 in test [7]. The values for the composite z-score in test [8], in test [9] and in test [10] were 1.09, 0.295 and -0.101, respectively. In addition, in [2], the z-score was -1.64.

`COC(=O)[C@@]1(Cc2ccc(OC)cc2)[C@H]2c3cc(C(=O)N4CCCC4)n(CCc4ccc(OC)c(Br)c4)c3C[C@H]2CN1C(=O)c1ccccc1`: the composite z-score in [1] was -0.027; in [3], -0.38; in test [4], 2.19; in test [5], 0.967; in test [6], -0.0519; in [7] it was 0.865. Besides, the composite z-score in test [8] is 2.37; in test [9], 2.06; in [10] it was -0.123. Also, in test [2], the z-score is 0.0171.

As to `COc1ccc(CCNC(=O)[C@@H]2c3ccccc3C(=O)N(CC34CC5CC(CC(C5)C3)C4)[C@H]2c2ccc(CO)cc2)cc1`, the composite z-score in [1] is 1.29; in [3], 0.453; in [4], 1.67; in [5] it was 0.576; in test [6], -0.0286; in test [7] it was 0.0381. For the same compound, the composite z-score was -0.338 in test [8], 0.321 in [9] and 0.664 in [10]. Moreover, the z-score in [2] is -2.34.

`COc1ccccc1CN1C(=O)c2ccccc2[C@](Cc2ccccc2I)(C(=O)NCCCN(C)C)[C@@H]1c1ccc(CO)cc1`: the composite z-score in [1] is 1.35; in test [3] it was -0.371; in test [4], -0.167; in test [5], -0.272; in [6] it was 0.134; in [7], 0.215. The composite z-score was 1.44 in test [8], 0.549 in test [9] and 0.812 in test [10]. Besides, in test [2], the z-score was -3.5.

As to `COC(=O)[C@@]1(CCS(=O)(=O)c2ccccc2)N=C(c2ccc(OCCCO)cc2)O[C@H]1c1ccccc1N=[N+]=[N-]`, the composite z-score in test [1] was 1.38; in [3], 0.406; in [4], 1.29; in [5] it was 0.383; in test [6], -0.0455; in [7], -0.0904. Besides, the results for the composite z-score in test [8], in test [9] and in test [10] were 0.424, 0.861 and 2.23, respectively. The z-score in test [2] was -1.83.

In the case of `O=C1NC(=O)C2C1C=CC(C(O)c1ccc(F)cc1)N2Nc1ccccn1` (stereo not given), the composite z-score was 0.164 in test [1]; -0.0392 in [3]; 0.0754 in test [4]; -0.255 in test [5]; -0.124 in test [6]; 0.0684 in [7]. The composite z-score in test [8] worked out at 0.147; in [9] it was 0.513; in test [10], 0.349. Further, the z-score in test [2] stood at 0.305.

`[N-]=[N+]=NCc1ccccc1C[C@]1(C(=O)N2CCCCC2)N=C(c2ccc(OCCCO)cc2)O[C@H]1c1ccccc1`: the composite z-score in test [1] is 0.809; in [3] it was -1.05; in test [4] it was 0.816; in [5], 0.407; in test [6], 0.105; in [7], 0.134. Besides, the composite z-score in test [8] was 0.437; in test [9] it was 1.11; in [10], -0.049. For the same compound, the z-score in [2] is -3.2.

As for `COc1ccc(CCNC(=O)[C@@]2(Sc3ccc(C)cc3)CC(=O)N(C(C)C)[C@@H]2c2ccc(CO)cc2)cc1`, the composite z-score is 0.889 in test [1]; -2.73 in test [3]; 0.359 in test [4]; -0.242 in test [5]; -0.28 in [6]; 0.0121 in [7]. For the same compound, the composite z-score is -0.209 in test [8], -1.16 in test [9] and -0.563 in test [10]. Besides, in [2], the z-score was -0.887.

For the compound `COc1ccc([Si](C)(C)[C@H]2[C@H](CCn3cc([C@H](O)c4ccccc4)nn3)O[C@@]3(C(=O)N(c4ccccc4)c4ccccc43)[C@@H]2C)cc1`, the composite z-score was 0.323 in test [1]; -0.202 in test [3]; -0.0353 in test [4]; 0.82 in test [5]; -0.1 in [6]; -0.2 in test [7]. Besides, the composite z-score in [8] is -0.143; in test [9], -0.179; in [10], 0.0509. Moreover, in test [2], the z-score was -2.91.

These data come from PubChem BioAssay.
